The text below walks through data of PubChem BioAssay.

Calls of active or inactive are those of the source.

One assay has as its target Albumin (Bos taurus) (UniProt P02769). The experiment in a line: bovine serum albumin binders on microarray, profiling panel, artefact control for SMM control protein annotation, biochemical, small-molecule microarray, Alexa647 label, 635/667 nm fluorescence (AID 1118).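 Also: score merges 667 nm emission intensity and signal-to-noise per printed compound spot.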 To be noted: BSA-A647 binding, fluorescence 635 nm, higher = more signal.
Assay [1] in a line: small-molecule microarray binders of probe aXIP, primary screen, biochemical, NeuroSMM set, 635/667 nm fluorescence (AID 1119).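 Also: probe is the protein aXip251-270 applied at 1 µg/mL to compound-printed slides; binding of probe to printed compounds measured as 667 nm fluorescence plus signal to noise.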 To be noted: higher = more signal, called active from +8 up or from −8 down.
Assay [2] can be described thus: small-molecule binders of probe aNOTCH3, primary screen, biochemical, small-molecule microarray, 635/667 nm fluorescence (AID 1120).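 Also: probe is a biotin-tagged antibody raised against NOTCH3 rather than NOTCH3 protein; score merges spot fluorescence near 667 nm with spot signal to noise.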 To be noted: higher = more signal.
Assay [3] is described as follows: small-molecule binders of probe aNOTCH2, primary screen, biochemical, small-molecule microarray, 635/667 nm fluorescence (AID 1121).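 Also: score merges feature fluorescence read at 667 nm with its signal to noise.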 Conditions: higher = more signal.
In assay [4] the target is Carbonic anhydrase 2 (Homo sapiens) (UniProt P00918). Put plainly: CAII small-molecule binders, profiling panel, biochemical, small-molecule microarray, Alexa647-labelled CAII (AID 1122). To be noted: CAII-A647 binding fluorescence, higher = more signal.
Assay [5] in a line: COS7 lysate on small-molecule microarray, probe aHis, 635 nm (AID 1123).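 Also: z-score combines 667nm fluorescence intensity with signal-to-noise per printed compound spot.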 To be noted: COS7 cell lysate, fluorescence, higher = more signal.
Assay [6] is described as follows: compound binding in COS7 lysate, probe aLAP1, primary screen, cell lysate, small-molecule microarray (AID 1124).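 Also: lysate comes from COS7 cells expressing LAP1 and is applied at 0.3 µg/mL; score merges spot fluorescence near 667 nm with signal-to-noise over triplicate slides.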 To be noted: probe aLAP1, fluorescence, higher = more signal.
The next assay concerns Sam68 (KHDRBS1). The experiment in a line: Sam68 small-molecule binders, primary screen, biochemical, small-molecule microarray, 635 nm fluorescence (AID 1125).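 Also: score merges 667 nm channel intensity with signal to noise over triplicate slides.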 To be noted: small-molecule microarray binding, higher = more signal.
The test system of assay [7] is Chordin-like protein 2 (CHRDL2). Put plainly: CHRDL2 small-molecule binders, primary screen, biochemical, small-molecule microarray, 635 nm fluorescence (AID 1126).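 Also: printed compound slides probed with Chrdl2 protein at 4 µg/mL for 1 h at 4 C; score merges 667 nm emission intensity with signal to noise over three replicate slides.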 To be noted: small-molecule microarray binding, fluorescence 635 nm; higher = more signal.
Assay [8] addresses Concanavalin-A (Canavalia ensiformis) (UniProt P02866). Put plainly: ConA small-molecule binders, primary screen, artefact control for SMM control protein annotation, biochemical, small-molecule microarray, Alexa647 label, 635 nm (AID 1127).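 Also: z combines 667 nm emission intensity with signal-to-noise across three replicate slides.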 Conditions: ConA-A647 binding fluorescence, higher = more signal.
A short description of assay [9]: anti-His antibody binders, primary screen, artefact control for SMM control protein annotation, biochemical, small-molecule microarray, 635 nm fluorescence (AID 1128).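 Also: score merges feature fluorescence with signal-to-noise for each printed compound spot.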 To be noted: anti-His Alexa647 antibody binding, higher = more signal.
In assay [10] the test system is Human papillomavirus type 1a E7 protein (residues 1-88). The experiment in a line: HPV1a E7 small-molecule binders, primary screen, biochemical, small-molecule microarray, residues 1-88, 635 nm (AID 1129). To be noted: small-molecule microarray binding, fluorescence 635 nm; higher = more signal.
For assay [11], the target named is Focal adhesion kinase 1 (Homo sapiens) (UniProt Q05397). The experiment in a line: small-molecule microarray binders of FAK, primary screen, biochemical, 635/667 nm fluorescence, BSA, DTT (AID 1130).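 Also: composite of spot emission at 667 nm and signal to noise over triplicate slides.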 To be noted: PTK2 binding, 635 nm fluorescence, higher = more signal.
Sequence of Focal adhesion kinase 1 (Homo sapiens) (Q05397 whole entry, looked up): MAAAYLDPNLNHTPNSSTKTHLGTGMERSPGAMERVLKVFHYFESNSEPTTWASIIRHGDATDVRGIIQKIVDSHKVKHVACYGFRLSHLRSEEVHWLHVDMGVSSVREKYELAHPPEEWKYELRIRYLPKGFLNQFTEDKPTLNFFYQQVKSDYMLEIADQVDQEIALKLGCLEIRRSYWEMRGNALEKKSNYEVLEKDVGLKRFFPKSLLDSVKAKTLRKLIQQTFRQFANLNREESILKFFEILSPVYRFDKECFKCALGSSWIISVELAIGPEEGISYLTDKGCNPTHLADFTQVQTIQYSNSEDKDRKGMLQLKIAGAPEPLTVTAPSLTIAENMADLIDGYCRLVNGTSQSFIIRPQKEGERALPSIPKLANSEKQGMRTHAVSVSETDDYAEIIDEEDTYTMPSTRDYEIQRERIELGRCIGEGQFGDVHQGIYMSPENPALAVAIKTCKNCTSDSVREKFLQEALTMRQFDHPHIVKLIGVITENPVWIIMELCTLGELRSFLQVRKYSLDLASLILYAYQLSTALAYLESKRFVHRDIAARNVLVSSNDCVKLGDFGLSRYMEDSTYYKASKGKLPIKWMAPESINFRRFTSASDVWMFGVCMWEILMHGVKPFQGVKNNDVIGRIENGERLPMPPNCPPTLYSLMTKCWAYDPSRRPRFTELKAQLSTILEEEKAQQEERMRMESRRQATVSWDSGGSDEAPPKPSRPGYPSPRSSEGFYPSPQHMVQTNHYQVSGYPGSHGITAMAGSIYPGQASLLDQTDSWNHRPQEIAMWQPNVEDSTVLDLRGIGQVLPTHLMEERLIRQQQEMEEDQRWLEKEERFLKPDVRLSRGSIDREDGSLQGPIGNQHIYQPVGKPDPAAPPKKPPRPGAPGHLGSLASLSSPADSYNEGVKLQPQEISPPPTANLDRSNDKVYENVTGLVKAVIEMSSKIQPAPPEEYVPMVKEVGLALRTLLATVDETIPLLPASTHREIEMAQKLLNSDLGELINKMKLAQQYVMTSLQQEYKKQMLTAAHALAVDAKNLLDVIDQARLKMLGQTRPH
Assay [12] deals with Fibrinogen (Alexa647-labelled). Put plainly: fibrinogen binders on compound microarrays, profiling panel, artefact control for SMM control-protein annotation, biochemical, small-molecule microarray, 635/667 nm fluorescence (AID 1131).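 Also: z-score merges 667 nm fluorescence with per-spot signal-to-noise over triplicate slides.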 Conditions: fibrinogen-A647 binding fluorescence, higher = more signal.
For assay [13], the target named is Follistatin (Homo sapiens) (UniProt P19883). The experiment in a line: follistatin binders on small-molecule microarrays, primary screen, biochemical, small-molecule microarray, 635/667 nm fluorescence (AID 1132). To be noted: FST binding, 635 nm fluorescence, higher = more signal.
Sequence of Follistatin (Homo sapiens) (P19883 whole entry, looked up): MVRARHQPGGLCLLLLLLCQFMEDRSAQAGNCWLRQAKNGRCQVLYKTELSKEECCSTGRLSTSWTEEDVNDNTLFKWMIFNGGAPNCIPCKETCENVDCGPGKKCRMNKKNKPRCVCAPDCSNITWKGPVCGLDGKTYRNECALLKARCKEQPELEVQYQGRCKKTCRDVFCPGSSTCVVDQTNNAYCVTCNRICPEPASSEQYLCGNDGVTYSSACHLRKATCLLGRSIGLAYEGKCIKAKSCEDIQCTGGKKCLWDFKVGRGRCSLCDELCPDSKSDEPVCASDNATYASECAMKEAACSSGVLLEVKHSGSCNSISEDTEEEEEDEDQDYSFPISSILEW
Assay [14] deals with Fibroblast growth factor 2 (Homo sapiens) (UniProt P09038). The experiment in a line: FGF2 binders on small-molecule microarrays, primary screen, biochemical, small-molecule microarray, 635/667 nm fluorescence (AID 1133). Conditions: small-molecule microarray binding, FGF2, fluorescence 635/667; higher = more signal.
Sequence of Fibroblast growth factor 2 (Homo sapiens) (P09038 whole entry, looked up): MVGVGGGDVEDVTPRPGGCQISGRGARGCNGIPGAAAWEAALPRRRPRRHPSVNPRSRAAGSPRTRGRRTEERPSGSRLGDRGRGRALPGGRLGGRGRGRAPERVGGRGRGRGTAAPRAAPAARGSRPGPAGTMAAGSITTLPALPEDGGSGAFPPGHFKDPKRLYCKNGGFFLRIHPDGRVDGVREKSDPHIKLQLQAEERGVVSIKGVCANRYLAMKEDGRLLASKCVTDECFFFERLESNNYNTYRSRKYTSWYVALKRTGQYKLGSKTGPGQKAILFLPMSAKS
The nature of assay [15]: mitochondrial membrane potential change in A549 cells, profiling panel, cell-based, JC-1 fluorescence, basal, 24 h, 100 nL (AID 1138).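 Also: A549 lung adenocarcinoma cells under basal conditions with no added stimulus; test concentration not given here.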 To be noted: higher = more signal.
For a further assay, the system named is Lefty1. Put plainly: Lefty1 binders on small-molecule microarrays, primary screen, biochemical, small-molecule microarray, 635/667 nm fluorescence (AID 1139). Conditions: small-molecule microarray binding, fluorescence 635/667; higher = more signal.
The test system of assay [16] is wheat germ agglutinin (Triticum aestivum), Alexa647-labelled. Put plainly: wheat germ agglutinin binders on compound microarrays, profiling panel, artefact control for SMM control-protein annotation, biochemical, small-molecule microarray, 635/667 nm fluorescence (AID 1140).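 Also: score merges 667 nm feature emission with signal to noise over triplicate slides.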 Conditions: WGA-A647 binding, 635 nm fluorescence, higher = more signal.
Assay [17] deals with Luciferin 4-monooxygenase (Photinus pyralis) (UniProt P08659). Put plainly: firefly luciferase enzyme inhibitors, primary screen, biochemical, luminescence, purified enzyme, 2006 set (AID 1141).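 Also: cell-free assay with purified firefly luciferase at 100 ng per well in PBS; test concentration not given here.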 To be noted: SteadyGlo luminescence, 30 min, higher = more signal, called active from +8 up or from −8 down.
Sequence of Luciferin 4-monooxygenase (Photinus pyralis) (P08659 whole entry, looked up): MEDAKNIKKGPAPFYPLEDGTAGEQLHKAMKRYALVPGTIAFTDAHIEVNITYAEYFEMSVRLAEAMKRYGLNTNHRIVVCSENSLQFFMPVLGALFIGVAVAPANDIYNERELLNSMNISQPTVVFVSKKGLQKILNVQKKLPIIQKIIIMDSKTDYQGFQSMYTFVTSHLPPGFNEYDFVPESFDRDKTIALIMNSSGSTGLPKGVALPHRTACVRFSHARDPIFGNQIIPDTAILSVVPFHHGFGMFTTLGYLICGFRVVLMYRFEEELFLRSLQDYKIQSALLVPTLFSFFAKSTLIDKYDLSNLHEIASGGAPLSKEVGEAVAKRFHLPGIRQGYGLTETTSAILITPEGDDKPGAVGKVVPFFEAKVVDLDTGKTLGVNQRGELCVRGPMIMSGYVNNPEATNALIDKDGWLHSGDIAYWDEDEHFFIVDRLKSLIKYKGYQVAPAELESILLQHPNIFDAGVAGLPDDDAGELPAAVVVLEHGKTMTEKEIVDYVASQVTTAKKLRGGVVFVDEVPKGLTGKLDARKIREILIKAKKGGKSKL

Sequence of Albumin (Bos taurus) (P02769 whole entry, looked up): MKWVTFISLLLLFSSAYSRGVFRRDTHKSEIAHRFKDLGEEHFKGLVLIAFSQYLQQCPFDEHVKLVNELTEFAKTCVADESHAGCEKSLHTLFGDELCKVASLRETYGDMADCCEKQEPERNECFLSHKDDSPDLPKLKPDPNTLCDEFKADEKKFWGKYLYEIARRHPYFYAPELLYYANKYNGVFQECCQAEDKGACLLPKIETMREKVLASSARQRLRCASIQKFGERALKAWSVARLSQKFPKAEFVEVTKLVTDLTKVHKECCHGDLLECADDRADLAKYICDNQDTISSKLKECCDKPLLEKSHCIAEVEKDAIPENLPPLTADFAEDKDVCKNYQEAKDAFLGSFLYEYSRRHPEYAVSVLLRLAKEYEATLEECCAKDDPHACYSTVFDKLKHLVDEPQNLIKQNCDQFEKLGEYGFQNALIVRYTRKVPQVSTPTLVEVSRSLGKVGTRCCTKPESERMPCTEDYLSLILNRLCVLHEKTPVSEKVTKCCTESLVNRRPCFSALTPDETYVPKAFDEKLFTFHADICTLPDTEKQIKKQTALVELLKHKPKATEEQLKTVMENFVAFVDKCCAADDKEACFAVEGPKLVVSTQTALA
Sequence of Concanavalin-A (Canavalia ensiformis) (P02866 whole entry, looked up): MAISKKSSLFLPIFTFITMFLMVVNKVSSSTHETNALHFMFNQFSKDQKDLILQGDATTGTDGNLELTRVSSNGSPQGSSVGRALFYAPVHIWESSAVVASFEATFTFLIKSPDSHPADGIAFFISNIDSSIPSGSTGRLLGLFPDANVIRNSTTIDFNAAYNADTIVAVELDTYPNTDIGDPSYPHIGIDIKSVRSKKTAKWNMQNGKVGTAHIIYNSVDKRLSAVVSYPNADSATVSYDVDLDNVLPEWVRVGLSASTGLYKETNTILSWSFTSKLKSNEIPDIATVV

Consider `CCOC(=O)[C@H](Cc1ccccc1)NC(=O)CCC1CC(OC(=O)NCc2ccc3c(c2)OCO3)CC2(CCCC(COC(=O)NCC(c3ccccc3)c3ccccc3)O2)O1` (stereo not given in full), for which the composite z-score in the assay with Albumin (Bos taurus) was 0.48; in assay [2], 0.17; in [3], -0.11; in [4] it was 0.28; in assay [5], 0.86; in assay [6], 0.0713. The composite z-score in the assay on Sam68 (KHDRBS1) was determined as 1.32; in assay [7], 0.226; in [8] it was 0.329; in assay [9] it was 0.98; in [10], 1.2; in [11] it was 0.231. Besides, the composite z-score in assay [12] was 0.0058; in assay [13], 0.83; in [14], 0.555; with Lefty1, 0.579; in [16], 0.477. In addition, in [1], the composite Z-score was -0.718 (inactive). In addition, the z-score is 0.803 in assay [15] and 0.635 (inactive) in assay [17].
In the case of `CC(C)c1ccc(NN2C(C(O)c3ccc4c(c3)OCO4)C=CC3C(=O)N(c4ccccc4)C(=O)C32)cc1` (stereo not given), the composite z-score was 1 with Albumin (Bos taurus); 0.166 in [2]; -0.0267 in assay [3]; 0.564 in assay [4]; 2.6 in assay [5]; 0.738 in assay [6]. For the same compound, the composite z-score is 1.29 with Sam68 (KHDRBS1); -0.0586 in assay [7]; 1.18 in [8]; 1.57 in assay [9]; 1.19 in [10]; 0.477 in assay [11]. Also, the composite z-score in [12] is 1.04; in [13], 1.02; in [14], -0.146; with Lefty1 it was 0.545; in assay [16], 0.881. Moreover, in [1], the composite Z-score was 0.491 (inactive). Moreover, the z-score in assay [15] was -0.726; in [17] it was -1.72 (inactive).
In the case of `COCC(=C=CC[C@@H](O)c1ccccc1OCCO)CCO`, the composite z-score was -0.0934 with Albumin (Bos taurus); 0.0596 in assay [2]; -0.0811 in assay [3]; 0.763 in [4]; 0.994 in assay [5]; -0.0546 in assay [6]. Moreover, the composite z-score with Sam68 (KHDRBS1) was 0.567; in [7], 0.22; in assay [8], -0.192; in assay [9], 0.0272; in [10], 0.534; in assay [11], 0.208. The composite z-score in [12] is 0.664; in [13] it was 0.768; in [14], 1.46; in the assay on Lefty1 it was 0.409; in [16], -0.0571. For the same compound, the composite Z-score in assay [1] was 0.493 (inactive). For the same compound, the z-score in [15] was 1.51; in assay [17] it was -2.02 (inactive).
On to `C=CC[C@@H]1C=C[C@H](ON=C[C@@H](OC)[C@H](C)C=CCC(=O)OC)[C@@H](CO)O1`, for which the composite z-score with Albumin (Bos taurus) was -0.286; in assay [2] it was 0.062; in assay [3], -0.0242; in [4], 0.131; in [5] it was 0.336; in assay [6] it was -0.108. The composite z-score in the assay with Sam68 (KHDRBS1) is 0.496; in assay [7] it was 0.075; in assay [8], -0.225; in [9], -0.179; in assay [10] it was 0.296; in [11], 0.191. The composite z-score in assay [12] is -0.613; in assay [13] it was 0.234; in [14], 0.13; with Lefty1, 0.566; in assay [16], -1.06. The composite Z-score in assay [1] was 0.0176 (inactive). Also, the results for the z-score in [15] and in [17] were -0.019 and 0.191 (inactive), respectively.
With `CO[C@@H]1COC(=O)CC=C[C@@H](C)[C@@H]2C=C[C@H](O)[C@@H](COC(=O)[C@H](C)NC(=O)CC=C[C@H]1C)O2`, the composite z-score with Albumin (Bos taurus) was -0.107; in [2], -0.0328; in [3], -0.164; in assay [4] it was -0.455; in assay [5] it was -1; in [6], 1.27. Moreover, the composite z-score in the assay on Sam68 (KHDRBS1) is 0.249; in assay [7], 1.54; in assay [8] it was -0.016; in assay [9] it was 1.85; in assay [10], -0.794; in [11], -0.407. The composite z-score in [12] was -0.734; in assay [13], 1.11; in assay [14], 1.73; in the assay on Lefty1 it was 1.53; in [16] it was -0.17. In addition, the composite Z-score in assay [1] was 0.581 (inactive). In addition, the z-score in [15] is -1.23; in [17], 1.02 (inactive).
